In PubChem BioAssay AID1053175 (ICCB-Longwood Screening Facility, Harvard Medical School, 2014) one finds OD600 absorbance data, which are given here for 23 compounds.

Screen size: about 330,000 compounds; about 700 (0.21%) were called active.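 How the source made its calls: active means OD600 absorbance below the run mean of sample wells minus 3.6 SD, in any replicate (cut at about 0.56 in these data); inactive means the rest.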 The entries come from a sample that favours actives as a whole.

This test can be described thus: antibacterial activity against Escherichia coli – OD600, primary screen (AID 1053175). The following applies: Escherichia coli growth, OD600, 23 h; stronger effect = lower value.
For the compound `CC(=NNC(=O)c1ccncc1)c1cc2ccccc2o1`, the OD600 absorbance was 0.717 (inactive).

`CCc1c(Nc2ccccc2C)nc(N)[nH]c1=O`: the OD600 absorbance was 0.675 (inactive).

As for `Cc1c(C(=O)NC(C)C2CC3CCC2C3)cccc1[N+](=O)[O-]` (stereo not drawn), the OD600 absorbance was 0.695 (inactive).

Consider `COc1cc(C=NNC(=O)NC23CC4CC(CC(C4)C2)C3)ccc1OCC(N)=O`, for which the OD600 absorbance is 0.652 (inactive).

For `[N-]=[N+]=NCC(Cc1ccccc1)N1CCN(Cc2ccccc2)CCC1=O` (stereo not drawn), the OD600 absorbance was 0.705 (inactive).

Regarding `CC(=O)Oc1ccc(C(C)=NN2CCN(Cc3ccc(Cl)cc3)CC2)cc1`, the OD600 absorbance was 0.707 (inactive).

For `Cc1cc(C(=O)NN=Cc2cccc3ccccc23)c(C)o1`, the OD600 absorbance is 0.686 (inactive).

Regarding `COc1ccccc1NC(=S)N1CCN(c2ccc(F)cc2)CC1`, the OD600 absorbance was 0.68 (inactive).

With `CCCSc1ccc(C2N[C@@](CC(C)C)(C(=O)OC)C3C(=O)N(CC)C(=O)C23)cc1` (stereo partly drawn), the OD600 absorbance was 0.649 (inactive).

For the compound `CCCCn1c(C=NNc2nc3ccccc3[nH]2)nc2ccccc21`, the OD600 absorbance is 0.684 (inactive).

As for `CCN1C(Nc2ccccc2)=NCC1CC(C)C` (stereo not drawn), the OD600 absorbance is 0.698 (inactive).

In the case of `CN(C)c1ccc(C=NNC(=O)Cn2nnc3ccccc32)cc1`, the OD600 absorbance was 0.725 (inactive).

Turning to `OCCCNc1nc(-c2ccccc2)c2cc(Cl)ccc2n1`, the OD600 absorbance is 0.647 (inactive).

Take `O=C(NCC(F)(F)F)Nc1nnc(C(F)(F)F)s1`: the OD600 absorbance was 0.494 (active).

Consider `CC(C)(C)OC(=O)C1=C(CO)CS[C@@H]2[C@H](NC(=O)Cc3ccccc3)C(=O)N12`, for which the OD600 absorbance is 0.72 (inactive).

Consider `Cc1nnc(SCC2=C(C(=O)O)N3C(=O)C(NC(=O)Cn4nc(C)c(Cl)c4C)C3SC2)s1` (stereo not drawn), for which the OD600 absorbance is 0.488 (active).

In the case of `O=C(O)CC1c2cc(F)ccc2S(=O)(=O)N1Cc1ccccc1` (stereo not drawn), the OD600 absorbance is 0.672 (inactive).

In the case of `Cc1c(Cl)cccc1NC(=S)N(Cc1ccccc1)Cc1cccnc1`, the OD600 absorbance was 0.58 (active).

For the compound `CSc1nsc(NC(=O)Nc2ccccc2)n1`, the OD600 absorbance was 0.445 (active).

Turning to `CCn1cc(C(=O)NCCO)c(=O)c2cc(F)c(N3CCN(C)CC3)cc21`, the OD600 absorbance was 0.0485 (active).

As for `CCCCNC(=O)c1cn(CC)c2cc(N3CCN(C(=O)c4ccco4)CC3)c(F)cc2c1=O`, the OD600 absorbance is 0.458 (active).

With `CC1COc2ccccc2N1C(=O)c1ccc(F)cc1` (stereo not drawn), the OD600 absorbance is 0.65 (inactive).

Consider `C[C@@]12C(=O)Nc3cc(Cl)ccc3C(=O)N1C1c3cc(Cl)ccc3OCC1C2c1ccccc1` (stereo partly drawn), for which the OD600 absorbance was 0.696 (inactive).
